Inconclusive results are not listed. Calls of active or inactive are those of the source. Rule for the calls, unless noted: active = hit-call score of the fitted dose curve at least 0.9, where 1 is the maximum; inactive = score below 0.9.
Tests used:
[1] = CCTE_Shafer_MEA_acute_AB: CCTE's Alamar Blue Assay for Cytotoxicity in the Neural Acute Assay, Shafer Lab (AID 2284069; active = hit-call score of the fitted dose curve at least 0.9, where 1 is the maximum;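 note: active compounds lower the viability signal compared with DMSO wells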)
Outline: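 Cytotoxicity endpoint for acute MEA exposures of primary rat cortical neurons on day 13 or 15. Resazurin reduction is read fluorescently at 544/590 nm, with DMSO as the negative-control baseline.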

[2] = CCTE_Shafer_MEA_dev_per_burst_interspike_interval: CCTE's Neural Network Formation Assay for Burst Interspike Interval, Shafer Lab (AID 2284044);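 note: mean spike spacing inside bursts as AUC over recordings on days 5 7 9 12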
Outline: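 Mean interspike interval within single-electrode bursts, averaged over bursting electrodes, from rat cortical cultures on MEA plates recorded on days 5, 7, 9 and 12. Continuous compound exposure from plating; trapezoidal AUC fitted downward relative to DMSO.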

[3] = CCTE_Shafer_MEA_dev_burst_duration_mean: CCTE's Neural Network Formation Assay for Mean Burst Duration, Shafer Lab (AID 2284045)
Outline: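 Primary rat cortical neurons on 48-well 16-electrode MEA plates, exposed from day 0 with renewal at DIV 5 and 9; spontaneous activity recorded on days 5, 7, 9, 12. Well-mean burst duration across bursting electrodes, collapsed as trapezoidal AUC; DMSO baseline.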

[4] = CCTE_Shafer_MEA_dev_interburst_interval_mean: CCTE's Neural Network Formation Assay for Mean Interburst Interval, Shafer Lab (AID 2284046);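 note: well-mean interburst interval of bursting electrodes as AUC over four recording days; curve fitted for decrease in interburst interval relative to DMSO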
Outline: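 Network formation assay in primary rat cortical cultures, exposed from DIV 0 to 12. Mean interburst interval per well, integrated as AUC over four recordings.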

[5] = CCTE_Shafer_MEA_dev_inter_network_spike_interval_mean: CCTE's Neural Network Formation Assay for Mean Inter-network Spike Interval, Shafer Lab (AID 2284047);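 for AC50: potency for a decrease in mean inter-network spike interval below DMSO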
Outline: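 Compound was given at plating to primary rat cortical neurons and renewed with full medium changes on DIV 5 and 9. Extracellular activity was recorded on days 5, 7, 9, 12; AUC values were fitted for loss relative to DMSO control.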

[6] = CCTE_Shafer_MEA_dev_network_spike_number: CCTE's Neural Network Formation Assay for Number of Network Spikes, Shafer Lab (AID 2284048);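 note: synchronized bursts across electrodes counted on days 5 7 9 12 and integrated as AUC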;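 for AC50: fit as a loss of signal meaning fewer network spikes than DMSO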
Outline: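 Primary rat cortical neurons on PEI/laminin 48-well MEA plates, dosed from plating day 0 for 12 days, renewed at DIV 5 and 9. Network spike counts recorded DIV 5, 7, 9, 12, collapsed as trapezoidal AUC; DMSO baseline.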

[7] = CCTE_Shafer_MEA_dev_network_spike_peak: CCTE's Neural Network Formation Assay for Mean Number of Electrodes in Network Spike, Shafer Lab (AID 2284049);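 for AC50: fitted for loss of signal meaning fewer electrodes in network spikes than DMSO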
Outline: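 Network-spike peak electrode count from recordings on days 5, 7, 9 and 12 was combined as trapezoidal area under the curve. Rat cortical cultures were treated continuously from plating, with compound renewed at each feed (DIV 5, 9); fits versus DMSO.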

[8] = CCTE_Shafer_MEA_dev_spike_duration_mean: CCTE's Neural Network Formation Assay for Mean Spike Duration, Shafer Lab (AID 2284051);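 note: mean network spike duration pooled as area under curve over DIV 5 to 12 recordings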;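 for AC50: potency for a decrease in mean network spike duration versus DMSO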
Outline: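 With DMSO as baseline, loss of mean network spike duration was scored from extracellular recordings of rat cortical neurons on MEA plates. Exposure spanned plating to DIV 12; the four recording days were collapsed into one AUC value.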

[9] = CCTE_Shafer_MEA_dev_network_spike_duration_std: CCTE's Neural Network Formation Assay for Standard Deviation of Network Spike Duration, Shafer Lab (AID 2284052);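 note: area under curve of spike duration SD across recording days 5 to 12; hits are decreases in network spike duration SD versus DMSO vehicle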
Outline: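 Developing networks of rat cortical neurons were exposed over twelve days in vitro on 48-well MEA plates. Trapezoidal AUC of recordings (DIV 5–12) was analysed for signal loss relative to DMSO vehicle.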

[10] = CCTE_Shafer_MEA_dev_per_network_spike_spike_number_mean: CCTE's Neural Network Formation Assay for Mean Number of Spikes in a Network Spike, Shafer Lab (AID 2284053)
Outline: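 First, rat cortical cells (1.5 x 10^5/well) were seeded onto MEA wells; second, dosing began at plating and was refreshed on DIV 5 and 9; finally, network-spike spike counts across DIV 5–12 were summarized as AUC.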

[11] = CCTE_Shafer_MEA_dev_per_network_spike_spike_percent: CCTE's Neural Network Formation Assay for Percent of Spikes in a Network Spike, Shafer Lab (AID 2284054)
Outline: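 Rat primary cortical neurons were grown on 48-well MEA plates (16 electrodes/well), exposed from plating day 0 through day 12, with treatment renewed on DIV 5 and 9. Percent of spikes within 0.05 s network-spike peaks was measured, summarised as AUC across days 5, 7, 9, 12.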

[12] = CCTE_Shafer_MEA_dev_LDH: CCTE's Lactate Dehydrogenase Assay for Cytotoxicity in the Neural Network Formation Assay, Shafer Lab (AID 2284068; active = hit-call score of the fitted dose curve at least 0.9, where 1 is the maximum;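 note: exposure for twelve days from plating with re-dosing on DIV 5 and 9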)
Outline: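 Developing rat cortical networks on MEA plates are exposed to compound for 12 days from plating. LDH activity is measured spectrophotometrically, with DMSO as baseline.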

[13] = CCTE_Shafer_MEA_dev_mutual_information_norm: CCTE's Neural Network Formation Assay for Mutual Information Normalization, Shafer Lab (AID 2284091);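 for AC50: mutual information between electrodes summarised as area under curve across four recording days; potency is for a decrease in mutual information relative to DMSO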
Outline: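 Primary rat cortical neurons on PEI-coated 48-well MEA plates, 1.5 x 10^5 cells/well, exposed from day 0 through day 12 with re-dosing at DIV 5 and 9. Mutual information between electrodes recorded days 5, 7, 9, 12; trapezoidal AUC, loss-of-signal fit versus DMSO.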

[14] = CCTE_Shafer_MEA_dev_correlation_coefficient_mean: CCTE's Neural Network Formation Assay for Mean Correlation Coefficient, Shafer Lab (AID 2284093);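 for AC50: well mean pairwise spike train correlation integrated as AUC over recording days 5 to 12; potency fitted for loss of correlation relative to DMSO vehicle wells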
Outline: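 Extracellular firing from rat cortical networks on 48-well MEAs, DMSO-referenced, negative fitting direction. Compound present from plating to DIV12; mean pairwise correlation per well integrated over DIV5–12 recordings by trapezoidal AUC.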

DIO2 (gene 1734) = experiment: CCTE_GLTED_hDIO2: CCTE's human Deiodinase 2 (DIO2) Inhibition Assay, Great Lakes Toxicology and Ecology Division (GLTED) Lab (AID 2284050; active = hit-call score of the fitted dose curve at least 0.9, where 1 is the maximum)
Outline: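 Cell-free human DIO2 enzyme was incubated with test chemical for 3 h; iodide liberated from substrate was then quantified by the Sandell-Kolthoff reaction (absorbance), run in triplicate. Loss of signal versus DMSO baseline indicated inhibition.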

[15] = CCTE_Shafer_MEA_acute_LDH: CCTE's Lactate Dehydrogenase Assay for Cytotoxicity in the Neural Acute Assay, Shafer Lab (AID 2284086; active = hit-call score of the fitted dose curve at least 0.9, where 1 is the maximum;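 note: active means LDH release rises above DMSO vehicle level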)
Outline: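 Primary rat cortical neurons on 48-well MEA plates, treated on day 13 or 15 post-plating. After the 40-min recording with compound, medium LDH release was read by absorbance at 490 nm. Gain of signal was fitted against DMSO negative control.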

[16] = CCTE_Shafer_MEA_dev_AB: CCTE's Alamar Blue Assay for Cytotoxicity in the Neural Network Formation Assay, Shafer Lab (AID 2284083; active = hit-call score of the fitted dose curve at least 0.9, where 1 is the maximum;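 note: resazurin reduction fluorescence as viability of cultured neurons; twelve days of exposure from plating with re-dosing on DIV 5 and 9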)
Outline: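 Cytotoxicity companion to the developmental MEA: primary rat cortical neurons, 12-day exposure starting day 0, compound refreshed DIV 5 and 9; resazurin fluorescence, fitted against DMSO vehicle.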

[17] = UKN5_HCS_SBAD2_cell_viability: Viability Assessment in the University of Konstanz (UKN) Leist Lab Neurite Outgrowth Assay in human iPSC-derived immature Dorsal Root Ganglia Neurons (UKN5) (AID 2284056)
Outline: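 iPSC-derived immature peripheral neurons (SBAD2) seeded on Matrigel with CHIR99021, SU5402 and DAPT, dosed 1 h later for 24 h. Viability from Hoechst H-33342 and calcein-AM live staining, high-content imaging; bidirectional fit versus DMSO.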

[18] = UKN5_HCS_SBAD2_neurite_outgrowth: University of Konstanz (UKN) Leist Lab Neurite Outgrowth Assay in human iPSC-derived immature Dorsal Root Ganglia Neurons (UKN5) (AID 2284070); details: actives raise or lower the signal
Outline: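 Human iPSC-derived immature DRG neurons (SBAD2) on Matrigel with CHIR99021 (1.5 uM), SU5402 (5 uM), DAPT (5 uM); compounds added 1 h post-seeding for 24 h. Calcein-AM neurite area imaged; bidirectional fit vs DMSO.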

[19] = UKN2_HCS_IMR90_neural_migration: University of Konstanz (UKN) Leist Lab Neural Crest Cell Migration Assay in human induced IMR90 Pluripotent Stem Cells (UKN2) (AID 2284204); details: actives raise or lower the signal
Outline: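 iPSC-derived IMR90 neural crest cells seeded around stoppers on PLO/laminin/fibronectin; migration started in N2-S medium with EGF/FGF, compounds added after 24 h for 24 h. Migration into cell-free area imaged after calcein-AM/Hoechst staining; bidirectional fit versus DMSO.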

Measured: AC50

CCCCCCCCCCCCCCCS(=O)(=O)Oc1ccccc1
inactive: [1]

C=C(C)C(=O)OCCC(F)(F)C(F)(F)C(F)(F)C(F)(F)C(F)(F)C(F)(F)F
not listed: [1] | DIO2 (gene 1734) | [15] | [16] | [17] | [18] | [19]
inactive: all other assays above

ClC1=C(Cl)C(Cl)(Cl)C(Cl)=C1Cl
active: DIO2 (gene 1734) 23.9 µM

CCCOc1sc(C(=O)N2CCC(c3cc(CN)ccc3F)CC2)c(C)c1Br
inactive: [15]

CN1CCN(c2ccccc2/C=C2\SCCN(c3ccc(Cl)c(Cl)c3)C2=O)CC1
inactive: [1] | [15]
active: DIO2 (gene 1734) 104 µM

CCCCCCCCCCCCN1CCCC1=O
inactive: [15]
active: DIO2 (gene 1734) 138 µM

OCCC(F)(F)C(F)(F)C(F)(F)C(F)(F)C(F)(F)C(F)(F)F
not listed: [1] | [12] | DIO2 (gene 1734) | [15] | [16] | [17] | [18] | [19]
inactive: all other assays above

c1ccc2c(c1)ccc1ccccc12
not listed: [1] | DIO2 (gene 1734) | [15] | [17] | [18] | [19]
inactive: all other assays above

c1ccc2c(c1)Cc1ccccc1-2
not listed: [1] | DIO2 (gene 1734) | [15] | [17] | [18] | [19]
inactive: all other assays above

CC(C)(C)c1ccc(O)c(C(C)(C)C)c1
active: DIO2 (gene 1734) 159 µM

CCCCCCCCCCCCc1ccccc1S(=O)(=O)O
inactive: [1] | [15]
active: DIO2 (gene 1734) 72.2 µM

CC1=C(/C=C/C(C)=C/C=C/C(C)=C/C(=O)O)C(C)(C)CCC1
inactive: [2] | [3] | [10] | [17] | [18] | [16]
active: [4] 3.54 µM | [5] 319 nM | [6] 7.99 µM | [7] 24.1 µM | DIO2 (gene 1734) 60.4 µM | [8] 10.1 µM | [9] 2.98 µM | [11] 26.9 µM | [12] 19 µM | [13] 7.47 µM | [14] 23.4 µM | [19] 5.77 µM

CC(C)(C)c1cc(C(C)(C)C)c(O)c(C(C)(C)C)c1
inactive: [1]

NC(=O)N(O)[C@@H]1C=C[C@H](Oc2cccc(Oc3ccc(F)cc3)c2)C1
active: DIO2 (gene 1734) 36.5 µM
inactive: [1] | [15]

O=C(O)c1ccccc1C(c1ccc(O)cc1)c1ccc(O)cc1
inactive: [1] | [15]
